Experimental findings from PubChem BioAssay (NCATS) are described below.

Records with an inconclusive call do not appear. Activity calls are given as the source filed them. Unless noted, the call rests on the fitted dose curve; in most records, active means well fitted curve in the direction sought with a large enough effect; inconclusive means small, poorly fitted or top-dose-only effect, or another doubt; inactive means no such curve, though single readings can be large; an effect the other way counts as inactive or inconclusive.

Test [1] is described as follows: Cytometric Cell-Based qHTS for Inhibitors of the mTORC1 Signaling Pathway in MEF (Tsc2-/-, p53-/-) Cells (AID 2660).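 Further: Tsc2 and p53 null MEFs carrying empty vector with compound for 24 h; percent of cells above a phospho-rpS6 to PI ratio cutoff in each well; series mostly up to about 38 µM.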 In a few lines:
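Cells are plated, treated with compound for 24 hrs at 37 degree Celsius, then fixed, blocked and immunostained for phospho-rpS6 Ser235/236. Propidium iodide counterstain follows. Per-well % positive cells is derived from the PI-normalized phospho-S6 signal.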
In general terms: Quantitative high-throughput screening tests each substance at several concentrations.

Test [2] can be described thus: High Content Imaging Cell-Based qHTS for Inhibitors of the mTORC1 Signaling Pathway in MEF (Tsc2-/-, p53-/-) Cells (AID 2666).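 Further: percent of cells scored positive for phospho-rpS6 Ser235/236 immunostaining by imaging.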 In a few lines:
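MEF Tsc2-/- p53-/- (empty vector), DMEM/10% FBS; cpd 24 h 37 °C; PFA fix, Alexa-488 p-rpS6 S235/236 Ab, Hoechst; imaged; rapamycin-defined inhibition; % positive cells/well.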

Test [3] in a line: High Content Imaging Cell-Based qHTS for Inhibitors of the mTORC1 Signaling Pathway in MEF Cells (AID 2667).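 Further: Tsc2-/- p53-/- MEFs stably re-expressing wild-type Tsc2 exposed 24 h; series mostly up to about 38 µM.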 In a few lines: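 Read-out is the share of phospho-rpS6-positive cells per well, from Hoechst-normalized Alexa-488 Ser235/236 staining imaged on IN Cell. Cells: WT Tsc2-expressing Tsc2-/-, p53-/- MEFs exposed to compound for 24 hrs.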
Test [4] can be described thus: Cytometry Cell-Based qHTS for Inhibitors of the mTORC1 Signaling Pathway in MEF cells (AID 2668).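 Further: Tsc2-/- p53-/- mouse embryonic fibroblasts stably re-expressing wild-type Tsc2; percent cells positive for phospho-rpS6 Ser235/236 relative to propidium iodide stain; series mostly up to about 38 µM.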 In a few lines: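 Tsc2-/-, p53-/- MEFs re-expressing WT Tsc2; cpd 24 hrs, 37 degree Celsius; PFA fix, Alexa-488 p-rpS6 (Ser235/236) Ab 2 hrs RT, PI counterstain; Acumen 488nm scan; p-S6/PI ratio → % positive cells; PI count = viability.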
For test [5], the target named is Ubiquitin carboxyl-terminal hydrolase 2 (Homo sapiens) (UniProt O75604). Nature of the test: qHTS Validation Assay for Inhibitors of Ubiquitin-specific Protease USP2a Using CHOP2 as the Reporter (AID 463106). In a few lines: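 Fluorescence read-out at Ex 485nm/Em 531nm after 60min RT, following addition of 25nM Ub-CHOP2 plus 25nM reporter substrate to USP2 core (10nM) pretreated 30min with compound. Data normalized to NEM full inhibition; concentration-response curves fitted.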

The target in test [6] is DNA polymerase III PolC-type (Bacillus subtilis (strain 168)) (UniProt P13267). In words: qHTS Validation Assay for the Inhibitors of DNA Replication in Gram-Positive Bacteria (AID 485295).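 Further: reconstituted holoenzyme with PolC plus beta clamp SSB and primase; PicoGreen fluorescence of double-stranded DNA made on primed circular M13 template; series mostly up to about 57 µM.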 In a few lines: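 First, compound is mixed with the reconstituted replication complex and held at room temperature. Next, circular single-stranded M13Gori with nucleotides starts synthesis. Finally, PicoGreen in EDTA halts the reaction and stains double-stranded product for fluorescence reading.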

Test [7] addresses Tumor susceptibility gene 101 protein (Homo sapiens) (UniProt Q99816). In words: qHTS Validation Assay for Iinhibitors of HIV-1 Budding by Blocking the Interaction of PTAP/TSG101 (AID 485342; calls by dose curve). In a few lines: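 Binding of a FITC-tagged PTAP-motif peptide (50 nM) to the Tsg101 binding domain (10 uM) is monitored by fluorescence polarization. Compounds are pin-delivered before peptide addition, and incubation runs 20 min at room temperature.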

The target of test [8] is Beta-2 adrenergic receptor (Homo sapiens) (UniProt P07550). In words: qHTS validation assay of beta-arrestin-biased ligands of beta2-adrenergic receptor (AID 485366). In short, it runs like this: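 Compound series up to 46 microM applied to beta2-AR/beta-arrestin Tango cells, 18 hr, 37 degrees C, 5% CO2. Read-out: tTA-driven luciferase luminescence, converted to %Activity; concentration-response curves assigned curve classes.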

The target of test [9] is ATP-dependent 6-phosphofructokinase (Trypanosoma brucei brucei) (UniProt O15648). Nature of the test: qHTS Validation Assay to Find Inhibitors of T. brucei phosphofructokinase (AID 485368). In short, it runs like this: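 qHTS format, up to 57 uM. PFK 1.25 nM; F6P 0.5 mM; ATP 0.1 mM; 5 mM MgCl2, 0.01% Tween20, 0.1% BSA; 0.1 M TEA pH 8.0; 45 min RT; ADP-Glo readout; no-enzyme control = full inhibition.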

In test [10] the target is Thioredoxin reductase 1, cytoplasmic (Rattus norvegicus) (UniProt O89049). Nature of the test: qHTS Assay for Substrates of Mammalian Selenoprotein Thioredoxin Reductase 1 (TrxR1) (AID 488772).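 Further: series mostly up to about 57 µM; a drop in NADPH fluorescence below the no-compound background marks a TrxR1 substrate.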 In short, it runs like this: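 In this dual-purpose format, potential substrates are identified from the first fluorescence read after selenite addition, not from the 8-minute delta. Rat enzyme is preincubated with NADPH and then with compound at ~22 deg C.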

Test [11] has the same target. Nature of the test: qHTS Assay for Inhibitors of Mammalian Selenoprotein Thioredoxin Reductase 1 (TrxR1) (AID 488773).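 Further: drop in NADPH fluorescence over an 8 min run after selenite addition; series mostly up to about 57 µM; nearly all actives have a fitted effect of over 40% in size.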 The following applies: Potency: inhibition. In a few lines: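 Inhibition is scored from the loss of NADPH fluorescence between first and last reads of an 8-min kinetic run. Selenite (400 uM) was the substrate, added after 15 min compound preincubation at room temperature.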

Test [12] has as its target Flap endonuclease 1 (Homo sapiens) (UniProt P39748). In words: qHTS Validation Assay for the Inhibitors of Human Flap endonuclease 1 (FEN1) (AID 488816). In short, it runs like this: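 Enzyme reagent 10 nM; cpds pinned; 15 min RT preinc.; substrate 50 nM final; reads t=0 and 15 min; no-enzyme buffer wells as neg. control; normalized data, 4-parameter Hill fit.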
In test [13] the target is M-phase phosphoprotein 8 (Homo sapiens) (UniProt Q99549). Nature of the test: qHTS Validation Assay for Inhibitors for MPP8 Chromodomain Interactions with Methylated Histone Tails (AID 488949).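 Further: 50 nM MPP8 with 50 nM peptide preformed then compounds added for 30 min; AlphaScreen signal from MPP8 chromodomain bound to biotinylated H3K9me3 peptide; top concentration of the series differs between compounds; nearly all actives have a fitted effect of over 55% in size.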 In short, it runs like this:
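50 nM MPP8 + 50 nM b-H3K9me3 peptide, PBS pH 7.4/0.01% Tween-20, 30 min RT; + cpd 30 min RT; + AlphaScreen donor/Ni-chelate acceptor beads 10 ug/mL final, 30 min dark; luminescence read.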

Test [14] addresses Chromobox protein homolog 1 (Homo sapiens) (UniProt P83916). Nature of the test: qHTS Validation Assay for Inhibitors of HP1-beta Chromodomain Interactions with Methylated Histone Tails (AID 488953). Further: nearly all actives have a fitted effect of over 50% in size. Further: potency means the concentration at half of the fitted maximal effect. In a few lines:
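AlphaScreen proximity readout: streptavidin donor and Ni-chelate acceptor beads, 10 ug/mL final, 30 min dark, RT. Complex of 50 nM HP1-beta and 50 nM b-H3(1-18)K9me3 formed 30 min, then compound-treated 30 min; PBS pH 7.4/0.01% Tween-20.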

A short description of test [15]: qHTS Validation Assay to Find Inhibitors of Chronic Active B-Cell Receptor Signaling (AID 485345; active means well fitted curve in the direction sought with a large enough effect in the main read-out, with a control signal flat, not every such curve was filed as active). In a few lines: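 TMD8 ABC-DLBCL cells stably carrying doxycycline-inducible IkappaBalpha–green luciferase fusion plus unfused red luciferase; compounds 46 uM to 3 nM, 4 h at 37C with doxycycline. Corrected green/red luminescence ratio normalized to 10 uM MG-132 and basal cell wells; curves fitted.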

Test [16] can be described thus: Quantitative high throughput screen for delayed death inhibitors of the malarial parasite plastid, 96 hour incubation (AID 488745).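 Further: luciferase-expressing P. falciparum in erythrocytes at 2% hematocrit and 0.1% parasitemia; series mostly up to about 29 µM; nearly all actives have a fitted effect of over 70% in size.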 In short, it runs like this: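 Luciferase-expressing P. falciparum, infected RBCs 2% Hct/0.1% parasitemia (final); 96 h cpd exposure, 37 C, 5% CO2; RPMI 1640 + 0.5% Albumax, bicarbonate, gentamycin. Readout: luminescence loss = growth inhibition.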

The nature of test [17]: Quantitative high throughput screen for delayed death inhibitors of the malarial parasite plastid, 48 hour incubation (AID 488752). Further: nearly all actives have a fitted effect of over 65% in size. In short, it runs like this: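 Luciferase-expressing P. falciparum in RBCs, 2% Hct, 0.1% parasitemia final; RPMI 1640 + 0.5% Albumax; 48 h, 37 C, 5% CO2; luminescence readout, signal drop = growth inhibition.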

Sequence of Chromobox protein homolog 1 (Homo sapiens) (P83916 whole entry, looked up): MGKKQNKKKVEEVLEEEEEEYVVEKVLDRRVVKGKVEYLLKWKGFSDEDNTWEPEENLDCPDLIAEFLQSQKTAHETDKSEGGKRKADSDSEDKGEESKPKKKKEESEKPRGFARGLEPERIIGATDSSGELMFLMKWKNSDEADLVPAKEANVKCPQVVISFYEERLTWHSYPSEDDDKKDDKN
Sequence of M-phase phosphoprotein 8 (Homo sapiens) (Q99549 whole entry, looked up): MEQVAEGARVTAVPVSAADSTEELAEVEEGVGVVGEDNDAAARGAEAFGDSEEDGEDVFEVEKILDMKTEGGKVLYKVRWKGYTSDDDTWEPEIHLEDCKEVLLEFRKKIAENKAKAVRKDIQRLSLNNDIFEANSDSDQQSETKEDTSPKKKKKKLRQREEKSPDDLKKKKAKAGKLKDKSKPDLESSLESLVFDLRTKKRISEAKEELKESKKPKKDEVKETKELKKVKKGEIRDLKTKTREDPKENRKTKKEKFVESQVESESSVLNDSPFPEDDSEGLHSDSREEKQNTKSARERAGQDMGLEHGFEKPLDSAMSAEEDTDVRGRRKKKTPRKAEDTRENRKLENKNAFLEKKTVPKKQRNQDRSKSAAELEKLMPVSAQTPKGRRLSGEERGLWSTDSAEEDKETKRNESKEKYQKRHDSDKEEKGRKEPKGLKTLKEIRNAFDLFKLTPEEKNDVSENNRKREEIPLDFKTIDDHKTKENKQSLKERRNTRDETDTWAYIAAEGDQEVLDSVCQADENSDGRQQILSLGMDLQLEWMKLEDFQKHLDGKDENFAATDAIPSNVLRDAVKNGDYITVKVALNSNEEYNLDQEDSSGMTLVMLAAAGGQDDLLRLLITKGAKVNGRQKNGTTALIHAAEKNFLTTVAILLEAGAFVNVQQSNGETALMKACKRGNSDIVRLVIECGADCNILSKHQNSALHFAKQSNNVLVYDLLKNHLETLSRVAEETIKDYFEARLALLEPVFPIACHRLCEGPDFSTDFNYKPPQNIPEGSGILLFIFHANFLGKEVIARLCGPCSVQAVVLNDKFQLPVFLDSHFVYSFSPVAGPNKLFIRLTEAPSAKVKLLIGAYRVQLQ
Sequence of DNA polymerase III PolC-type (Bacillus subtilis (strain 168)) (P13267 whole entry, looked up): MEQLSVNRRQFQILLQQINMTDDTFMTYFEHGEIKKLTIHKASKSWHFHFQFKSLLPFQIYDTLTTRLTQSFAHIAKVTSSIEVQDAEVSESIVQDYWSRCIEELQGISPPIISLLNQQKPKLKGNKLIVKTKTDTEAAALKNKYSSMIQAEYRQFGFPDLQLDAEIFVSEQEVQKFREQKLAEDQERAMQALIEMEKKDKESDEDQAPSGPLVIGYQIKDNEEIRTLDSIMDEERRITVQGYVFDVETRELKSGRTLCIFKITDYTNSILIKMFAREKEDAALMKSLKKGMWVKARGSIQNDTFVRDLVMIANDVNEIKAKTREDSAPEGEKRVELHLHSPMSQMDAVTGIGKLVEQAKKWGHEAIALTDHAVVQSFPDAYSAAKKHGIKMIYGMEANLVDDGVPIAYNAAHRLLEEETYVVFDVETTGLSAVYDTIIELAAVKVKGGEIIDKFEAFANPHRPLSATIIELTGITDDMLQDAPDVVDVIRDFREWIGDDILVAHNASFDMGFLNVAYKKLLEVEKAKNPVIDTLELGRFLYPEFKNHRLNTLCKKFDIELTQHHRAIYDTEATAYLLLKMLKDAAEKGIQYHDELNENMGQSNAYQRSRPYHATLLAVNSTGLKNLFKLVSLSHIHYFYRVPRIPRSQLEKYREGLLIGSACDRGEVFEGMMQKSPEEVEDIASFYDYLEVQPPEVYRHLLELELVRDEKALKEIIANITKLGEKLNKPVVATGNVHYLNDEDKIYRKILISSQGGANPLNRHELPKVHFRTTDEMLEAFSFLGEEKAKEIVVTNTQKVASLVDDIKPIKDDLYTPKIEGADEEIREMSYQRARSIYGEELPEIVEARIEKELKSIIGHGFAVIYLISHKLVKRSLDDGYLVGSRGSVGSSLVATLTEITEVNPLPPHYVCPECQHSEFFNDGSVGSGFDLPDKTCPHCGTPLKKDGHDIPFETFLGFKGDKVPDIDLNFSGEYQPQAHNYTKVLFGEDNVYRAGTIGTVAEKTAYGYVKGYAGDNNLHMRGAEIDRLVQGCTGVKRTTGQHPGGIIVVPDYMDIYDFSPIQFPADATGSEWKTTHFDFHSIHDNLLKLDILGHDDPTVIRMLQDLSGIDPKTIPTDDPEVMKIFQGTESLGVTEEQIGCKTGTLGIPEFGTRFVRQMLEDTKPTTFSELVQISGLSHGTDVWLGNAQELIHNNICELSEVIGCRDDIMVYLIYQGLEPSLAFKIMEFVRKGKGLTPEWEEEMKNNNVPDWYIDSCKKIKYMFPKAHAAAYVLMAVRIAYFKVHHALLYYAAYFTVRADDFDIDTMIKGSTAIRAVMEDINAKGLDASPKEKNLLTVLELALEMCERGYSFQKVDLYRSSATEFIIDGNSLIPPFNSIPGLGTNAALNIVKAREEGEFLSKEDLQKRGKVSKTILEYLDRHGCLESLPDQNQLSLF
Sequence of Beta-2 adrenergic receptor (Homo sapiens) (P07550 whole entry, looked up): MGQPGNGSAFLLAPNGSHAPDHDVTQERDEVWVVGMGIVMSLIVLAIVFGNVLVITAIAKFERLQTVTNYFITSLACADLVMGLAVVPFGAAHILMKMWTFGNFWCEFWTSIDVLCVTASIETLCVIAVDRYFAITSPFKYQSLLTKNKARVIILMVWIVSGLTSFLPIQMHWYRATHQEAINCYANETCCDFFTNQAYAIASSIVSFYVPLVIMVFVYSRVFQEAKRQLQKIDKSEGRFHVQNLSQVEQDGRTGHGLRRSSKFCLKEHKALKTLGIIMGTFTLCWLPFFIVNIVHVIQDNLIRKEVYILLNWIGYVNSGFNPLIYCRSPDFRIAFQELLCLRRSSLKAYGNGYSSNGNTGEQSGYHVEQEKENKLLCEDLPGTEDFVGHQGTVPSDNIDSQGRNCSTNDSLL
Sequence of Flap endonuclease 1 (Homo sapiens) (P39748 whole entry, looked up): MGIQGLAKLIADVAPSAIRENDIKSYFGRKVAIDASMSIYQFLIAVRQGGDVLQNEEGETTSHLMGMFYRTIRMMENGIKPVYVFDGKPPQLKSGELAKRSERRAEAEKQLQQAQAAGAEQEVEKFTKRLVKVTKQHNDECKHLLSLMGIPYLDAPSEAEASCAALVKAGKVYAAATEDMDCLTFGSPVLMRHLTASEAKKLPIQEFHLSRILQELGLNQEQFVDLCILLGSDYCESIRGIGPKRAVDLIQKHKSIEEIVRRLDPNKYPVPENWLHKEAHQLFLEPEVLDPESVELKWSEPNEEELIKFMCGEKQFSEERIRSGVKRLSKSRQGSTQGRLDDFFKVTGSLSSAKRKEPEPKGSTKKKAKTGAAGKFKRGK
Sequence of ATP-dependent 6-phosphofructokinase (Trypanosoma brucei brucei) (O15648 whole entry, looked up): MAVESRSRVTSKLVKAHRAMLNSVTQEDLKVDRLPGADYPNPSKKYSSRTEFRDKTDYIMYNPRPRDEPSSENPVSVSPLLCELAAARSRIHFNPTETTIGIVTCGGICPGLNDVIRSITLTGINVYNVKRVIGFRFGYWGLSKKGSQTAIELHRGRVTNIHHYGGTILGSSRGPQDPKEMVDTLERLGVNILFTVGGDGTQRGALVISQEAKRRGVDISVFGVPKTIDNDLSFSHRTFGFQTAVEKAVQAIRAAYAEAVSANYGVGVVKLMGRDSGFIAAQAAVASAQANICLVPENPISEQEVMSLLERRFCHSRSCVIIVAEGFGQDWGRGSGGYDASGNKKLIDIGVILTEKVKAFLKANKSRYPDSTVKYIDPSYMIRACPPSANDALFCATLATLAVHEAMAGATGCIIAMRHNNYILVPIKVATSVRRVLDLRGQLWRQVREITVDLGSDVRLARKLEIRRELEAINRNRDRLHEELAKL
Sequence of Thioredoxin reductase 1, cytoplasmic (Rattus norvegicus) (O89049 whole entry, looked up): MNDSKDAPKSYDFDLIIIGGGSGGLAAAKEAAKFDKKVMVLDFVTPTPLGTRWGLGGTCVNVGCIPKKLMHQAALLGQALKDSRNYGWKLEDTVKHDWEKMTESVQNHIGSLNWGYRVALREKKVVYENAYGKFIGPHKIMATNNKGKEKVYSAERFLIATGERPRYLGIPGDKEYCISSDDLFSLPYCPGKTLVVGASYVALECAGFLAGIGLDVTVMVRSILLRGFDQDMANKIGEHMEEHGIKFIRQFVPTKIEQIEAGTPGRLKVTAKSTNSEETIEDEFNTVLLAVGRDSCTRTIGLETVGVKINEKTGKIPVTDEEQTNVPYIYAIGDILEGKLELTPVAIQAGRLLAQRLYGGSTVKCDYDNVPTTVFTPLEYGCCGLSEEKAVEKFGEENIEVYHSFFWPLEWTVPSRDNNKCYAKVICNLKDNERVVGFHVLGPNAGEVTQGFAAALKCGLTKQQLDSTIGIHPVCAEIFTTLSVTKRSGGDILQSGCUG
Sequence of Ubiquitin carboxyl-terminal hydrolase 2 (Homo sapiens) (O75604 whole entry, looked up): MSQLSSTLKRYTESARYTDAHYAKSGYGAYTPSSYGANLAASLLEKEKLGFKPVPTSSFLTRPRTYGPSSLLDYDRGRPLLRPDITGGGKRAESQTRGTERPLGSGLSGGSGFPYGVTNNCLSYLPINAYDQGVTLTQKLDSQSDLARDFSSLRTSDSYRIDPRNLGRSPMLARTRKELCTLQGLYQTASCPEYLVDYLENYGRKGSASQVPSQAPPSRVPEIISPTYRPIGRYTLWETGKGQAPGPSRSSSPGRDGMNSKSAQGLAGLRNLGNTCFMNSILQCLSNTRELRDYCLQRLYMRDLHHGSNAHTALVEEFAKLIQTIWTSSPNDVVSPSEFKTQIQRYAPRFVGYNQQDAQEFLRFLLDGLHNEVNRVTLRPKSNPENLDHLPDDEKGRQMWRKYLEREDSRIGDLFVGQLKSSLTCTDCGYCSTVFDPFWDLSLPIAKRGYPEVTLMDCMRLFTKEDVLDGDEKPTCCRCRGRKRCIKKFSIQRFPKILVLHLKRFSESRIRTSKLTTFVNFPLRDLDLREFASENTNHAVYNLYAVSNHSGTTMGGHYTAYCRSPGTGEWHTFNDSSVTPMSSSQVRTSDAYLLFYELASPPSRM

On to `COc1cc(SC)ccc1C(=O)N1CCC(Cc2ccccc2)CC1`, for which the result in [1], in test [7] and in test [8] was inactive. In addition, the Potency result in test [2], in test [3], in test [4], in [5], in [6] and in test [9] was “inactive” in each case. The Potency entry in test [10], in test [11], in test [12], in [13] and in test [14] was “inactive” throughout.

Consider `Ic1ccc(N2CCN(Cc3c[nH]c4ncccc34)CC2)cc1`, for which the result in test [1], in [7], in test [15] and in test [8] was inactive. For the same compound, the Potency result in test [2], in test [3], in test [4], in [5], in test [6] and in test [16] was “inactive” throughout. The Potency result in test [17], in test [10], in test [11], in test [12] and in test [13] was “inactive” in each case. The Potency in test [14] was 44.7 µM (active).

Consider `NC(=S)c1ccc[n+]([C@@H]2O[C@@H](COP(=O)([O-])OP(=O)(O)OC[C@H]3O[C@@H](n4cnc5c(N)ncnc54)[C@H](OP(=O)(O)O)[C@@H]3O)C(O)C2O)c1` (stereo partly specified), for which the result in test [1], in [7] and in test [8] was inactive. In addition, the Potency result in [2], in test [3], in [4], in [5], in test [6] and in test [9] was “inactive” each time. Further, the Potency result in test [10], in test [11], in test [12] and in [13] was “inactive” each time. Moreover, the Potency in test [14] was 89.1 µM (active).

As to `S=C(S)OC1CC2CC1C1CCCC21` (stereo unspecified), the outcome in test [1], in test [7] and in test [8] was inactive. Also, the Potency result in test [2], in test [3], in test [4], in test [5], in test [6] and in test [9] was “inactive” each time. Moreover, the Potency result in [16], in test [17], in test [10], in [12] and in [13] was “inactive” throughout. Moreover, in test [14], the Potency was 39.8 µM (active).

`C[N+]1(C)C2CC(OC(=O)[C@H](CO)c3ccccc3)CC1C1OC12` (stereo partly specified): the compound was classed as inactive in test [1], in test [7], in [15] and in test [8]. The Potency entry in test [2], in test [3], in [4], in [5], in test [6] and in test [10] was “inactive” each time. In addition, the Potency result in test [11] was “inactive”.

`CNC(=O)[C@H]1O[C@@H](n2cnc3c(NCc4ccc(N)cc4)ncnc32)[C@H](O)[C@@H]1O`: the compound was called inactive in test [1], in test [7] and in test [8]. The Potency result in [2], in [3], in test [4], in test [5], in [6] and in test [9] was “inactive” each time. Further, the Potency entry in [10], in test [12], in test [13] and in test [14] was “inactive” each time.

Regarding `CO/S(=N\S(=O)(=O)c1ccc(Cl)cc1)c1ccc([N+](=O)[O-])cc1` (stereo unspecified), the call in test [1], in [7], in test [15] and in test [8] was inactive. Also, the Potency entry in test [2], in [3], in test [4], in [5], in [6] and in test [10] was “inactive” throughout. Besides, the Potency entry in test [11], in test [12] and in test [13] was “inactive” throughout.
